From PubChem BioAssay (NCI) come the findings set out here.

Compounds without any hit were thinned out: in the full panel of roughly 79,000, 15% have a hit. Values without a mark were called inactive. The source made the active and inactive calls. Cut-off read from the data, not from the text of the source: active = growth inhibition above about 70%; inactive = the rest.

The first assay can be described thus: NCI Yeast Anticancer Drug Screen. Data for the bub3 strain (AID 167). The note with it: S. cerevisiae bub3 mutant strain, at 5.0 µM (retest, dose inferred, filed as 0.5), hits give high values. In outline:
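Mutant yeast screening strain plus compound; vehicle-treated cultures serve as the 0% inhibition reference.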
In the case of `CCCOC(=O)CCCC(=O)N(CC)CC`, the growth inhibition is -4%.
Regarding `CCOC(=O)C(=O)CC1=Nc2ccccc2SC(c2cccc(C)c2)C1` (stereo not given), the growth inhibition was 12%.
Take `COc1cc2c(c(-c3cn(C)c4ccccc34)c1OC)OCO2`: the growth inhibition is 2%.
With `COC(=O)c1c(C)cccc1C1CN=NC12Cc1ccc(C)c(C)c1C2=O` (stereo not given), the growth inhibition is 8%.
As for `CCCCCCCCCCC(=O)CC(=O)c1c(O)cccc1O`, the growth inhibition is 12%.
For the molecule `CCCCCCNC(=S)N/N=C(\C)c1ccccn1`, the growth inhibition was 98% (active).
Still for that read-out and setting: the figure for `Oc1ccc(N=Nc2ccc(Cl)cc2)cc1O` is -35%; for `CCO/C=C1\N=C(C(O)(c2ccc(Cl)cc2)c2ccc(Cl)cc2)OC1=O` it is 13%; for `Clc1ccc(CN2COc3c(ccc4cccnc34)C2)cc1` it is -4%.
Still for that read-out and setting: the result for `Cc1nc(C(N)=S)sc1/C(CC(=O)C(=O)Nc1cccc2ccc(O)cc12)=N\NC(=O)c1ccncc1` reads 32%; that for `Nc1ncc(C(=O)c2ccccc2)cc1[N+](=O)[O-]`, -76%.
Take `O=C1C2C3C=CC(C3)C2C(=O)C2C3C=CC(C3)C12` (stereo not given): the growth inhibition was 53%.
On the same count and under the same terms, the figure for `CCCCOC(=O)c1cnc[nH]c1=O` is -5%.
With `N#CC(c1ccc(Cl)cc1)c1ccc([N+](=O)[O-])cc1` (stereo not given), the growth inhibition is 2%.
As to `CN(C)C(N)=NC#N`, the growth inhibition is 29%.
Regarding `CCCCc1c(O)c(N=NC(=O)C[n+]2ccccc2)c2ccccc2c1O`, the growth inhibition is -3%.
Consider `CCOC(=O)C(=O)Nc1nc2c(s1)C(=O)c1ccccc1C2=O`, for which the growth inhibition is 46%.
Turning to `COc1ccc(C(=O)Nc2ccccc2[N+](=O)[O-])cc1`, the growth inhibition is -15%.
As to `COc1ccccc1NC(=O)/C(=C/n1c(=S)sc2ccccc21)C(C)=O`, the growth inhibition was -9%.
The same measure, in the same setting: the result for `Cc1ccc(C)c(C(=O)/C=C/C(=O)O)c1` reads 27%.

The assay is the same for the next values; noted with them: S. cerevisiae bub3 mutant strain, at 50.0 µM (retest, dose inferred, filed as 5.0), hits give high values.
Turning to `CCCCN(CCC(=O)O)c1ccc(/C=C\c2ccnc3ccccc23)cc1`, the growth inhibition was 68%.
As to `CC1CC(N)=NC1C(=O)NCCC#N` (stereo not given), the growth inhibition is -12%.
As for `O=C(CC1(O)CCCCC1)OC1CCCC1`, the growth inhibition is -10%.
Turning to `CN(C)c1nc(-c2ccccc2)cc(-c2ccc(O)cc2)n1`, the growth inhibition was 77% (active).
Still for that read-out and setting: the figure for `Oc1cc(C(c2ccccc2)c2ccccc2)c2ccccc2c1O` is 2%; for `C(=P(c1ccccc1)(c1ccccc1)c1ccccc1)[P+](c1ccccc1)(c1ccccc1)c1ccccc1` it is 99% (active).
On the same count and under the same terms, the figure for `COC(=O)c1ccc(CCc2cc(O)ccc2O)cc1` is 99% (active); for `CCCCCCCCCCN` it is 30%.
The same measure, in the same setting: the figure for `CC[N-]c1nncs1.CC[N-]c1nncs1.CC[N-]c1nncs1.CC[N-]c1nncs1.[Cl][Rh][Cl]` is 77% (active); for `CC(C)C1=CC23CCC4C(C)(C(=O)O)CCCC4(C)C2CC1CC3C#N` (stereo not given) it is 49%; for `COc1ccc(/C(Cl)=C(\C=O)c2ccc(Cl)cc2)cc1` it is 54%.
Regarding `CCOC(=O)Cc1csc(/N=C\c2c(O)c3ccccc3oc2=O)n1`, the growth inhibition is 42%.
`Cc1cccc(/C=N/NC(=S)Nc2ccccc2)n1`: the growth inhibition is 100% (active).
For `Nc1nn2c(C(Br)Br)cc(C(Br)Br)nc2c1[N+](=O)[O-]`, the growth inhibition is 100% (active).
Take `c1ccc2nc3ccccc3nc2c1`: the growth inhibition is 45%.
The same measure, in the same setting: the figure for `O=c1ccc2nc3ccccc3ccc-2c1` is -79%; for `C=CCOCC(C)OC(=O)C(C)C` (stereo not given) it is -78%; for `CCCCCCOC(=O)CCC(=O)OCCCCCC` it is 43%.
As for `CC(=O)C(C(C)=O)C1C=CC=CC=C1`, the growth inhibition was 86% (active).
For the molecule `CCCOC(=O)CCCC(=O)N(CC)CC`, the growth inhibition was -3%.
`CCOC(=O)C(=O)CC1=Nc2ccccc2SC(c2cccc(C)c2)C1` (stereo not given): the growth inhibition is 98% (active).
Regarding `COc1cc2c(c(-c3cn(C)c4ccccc34)c1OC)OCO2`, the growth inhibition was 78% (active).
On the same count and under the same terms, the figure for `COC(=O)c1c(C)cccc1C1CN=NC12Cc1ccc(C)c(C)c1C2=O` (stereo not given) is 81% (active).
As to `CCCCCCCCCCC(=O)CC(=O)c1c(O)cccc1O`, the growth inhibition was 17%.
Turning to `CCCCCCNC(=S)N/N=C(\C)c1ccccn1`, the growth inhibition was 99% (active).
The same measure, in the same setting: the result for `Oc1ccc(N=Nc2ccc(Cl)cc2)cc1O` reads 98% (active); that for `CCO/C=C1\N=C(C(O)(c2ccc(Cl)cc2)c2ccc(Cl)cc2)OC1=O`, 8%.
With `Clc1ccc(CN2COc3c(ccc4cccnc34)C2)cc1`, the growth inhibition is 85% (active).
Consider `Cc1nc(C(N)=S)sc1/C(CC(=O)C(=O)Nc1cccc2ccc(O)cc12)=N\NC(=O)c1ccncc1`, for which the growth inhibition is 29%.
Regarding `Nc1ncc(C(=O)c2ccccc2)cc1[N+](=O)[O-]`, the growth inhibition was -58%.
